# From PubChem BioAssay
# Values joined by “and” are separate entries in the source; they are usually repeats but may differ in a detail not shown here. Equal entries are not always repeated. Active and inactive are the calls of the source.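 The calls were made as follows, unless noted: active = inhibition at or above 50% relative to wild type and mutant plate controls; inactive = inhibition below 50%.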
# What was measured:
# [1] = inhibitors of TNFa-induced NFkB p65 translocation, primary screen, imaging, HUVEC, MLSMR starter and 10KST1 sets (AID 438;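 active = inhibition above 20% together with a positive visual image hit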;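 also: compound added about 3h40 before a 20 min TNFalpha stimulation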;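 as to inhibition: signal is the nuclear over cytoplasmic p65 intensity ratio per well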); settings: HUVEC TNFa-induced p65 nuclear translocation; cell count: measured here: nuclei count (cytotoxicity indicator), at 2.08 µM unless noted; inhibition: at 2 µM, stronger effect = higher value unless noted
# [2] = reduction of polyQ htt aggregates in cells – imaging, exon1htt(103Q)mCFP cells, high-content imaging, primary screen (AID 483;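 active = visual image review flags a hit and inhibition of aggregation exceeds 20%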;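 also: compound exposure lasted 3 days before fixation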;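 as to nuclei count: percent of the per-plate median nuclei count of sample wells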); settings: exon1htt(103Q)mCFP cell line, aggregate imaging, at 2 µM; inhibition of aggregation: stronger effect = higher value; nuclei count: measured here: cell count, toxicity
# [3] = endothelial E-selectin expression blockers – imaging, HUVEC, immunofluorescence, MLSMR starter and 10KST1 sets, primary screen (AID 487;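 active = visually confirmed hit in the image check and inhibition above 20%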;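 as to inhibition: signal is fraction of cell area covered by stained E-selectin grains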;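 as to nuclei count: 100% = median nuclei count of all wells on the same plate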); settings: HUVEC TNFalpha-induced E-selectin immunofluorescence imaging, at 2 µM; inhibition: stronger effect = higher value; nuclei count: measured here: cell number, toxicity
# [4] = Primary imaging screen for DUSP6 inhibitors that restore phospho-Erk in transfected HeLa cells, chemical complementation (AID 609;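 active = compounds giving at least 50% inhibition in the cell-based MKP-3 phosphatase rescue imaging test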;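 as to inhibition: phospho-Erk level distribution per well compared with pooled transfected vehicle control wells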); settings: HeLa MKP-3 transfected, phospho-Erk imaging KS statistic, at 10 µM
# [5] = target: Dual specificity protein phosphatase 6 (Homo sapiens) (UniProt Q16828); test: as above; settings: HeLa MKP-3 transfected, phospho-Erk imaging KS statistic, at 10 µM, stronger effect = higher value
# Sequence of Dual specificity protein phosphatase 6 (Homo sapiens) (Q16828 whole entry, looked up): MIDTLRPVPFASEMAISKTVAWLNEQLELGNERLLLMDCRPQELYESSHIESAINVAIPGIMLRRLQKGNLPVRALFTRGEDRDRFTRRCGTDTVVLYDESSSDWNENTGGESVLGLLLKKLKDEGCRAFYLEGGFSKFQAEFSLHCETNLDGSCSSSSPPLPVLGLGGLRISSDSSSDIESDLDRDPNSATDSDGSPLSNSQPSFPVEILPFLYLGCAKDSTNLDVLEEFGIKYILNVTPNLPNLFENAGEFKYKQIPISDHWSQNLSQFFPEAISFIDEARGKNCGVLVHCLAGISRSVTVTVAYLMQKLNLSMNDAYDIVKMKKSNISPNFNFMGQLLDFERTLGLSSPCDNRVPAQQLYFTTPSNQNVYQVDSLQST
# [6] = target: Voltage-gated potassium channel subunit beta-2 (Rattus norvegicus) (UniProt P62483); test: inhibitors of rat Kvbeta2 reductase activity – biochemical, NADPH fluorescence, primary screen (AID 622;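 active = fluorescence slope higher than the sample average by over 3 SD, cut at about -0.22 in these data, passing the limit was not always enough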;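 also: slope of raw intensity against log time taken from 70 to 1610 s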); settings: recombinant KvBeta, 4-cyanobenzaldehyde reduction, at 10 µM, stronger effect = higher value
# Sequence of Voltage-gated potassium channel subunit beta-2 (Rattus norvegicus) (P62483 whole entry, looked up): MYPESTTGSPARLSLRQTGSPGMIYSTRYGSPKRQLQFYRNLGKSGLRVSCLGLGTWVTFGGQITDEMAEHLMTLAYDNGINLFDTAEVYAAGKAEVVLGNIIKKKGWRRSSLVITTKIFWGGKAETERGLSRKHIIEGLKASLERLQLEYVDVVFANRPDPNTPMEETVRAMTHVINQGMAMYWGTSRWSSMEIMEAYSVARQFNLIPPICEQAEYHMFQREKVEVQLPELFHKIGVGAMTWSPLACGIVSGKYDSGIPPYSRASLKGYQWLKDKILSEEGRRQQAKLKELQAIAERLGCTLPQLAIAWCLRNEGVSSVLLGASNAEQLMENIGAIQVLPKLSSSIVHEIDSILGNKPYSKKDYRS
# [7] = target: Voltage-gated potassium channel subunit beta-2 (Rattus norvegicus) (UniProt P62483); test: enhancers of rat Kvbeta2 NADPH turnover – biochemical, NADPH fluorescence, primary screen (AID 623;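 active = NADPH fluorescence slope more negative than the mean of all samples by about 3 SD, 99.7% confidence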;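 also: fluorescence intensity change per second fitted from 20 to 320 s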); settings: Recombinant KvBeta, NADPH fluorescence decrease slope, 10 min; at 10 µM; stronger effect = lower value
# [8] = target: Alpha-2C adrenergic receptor (Homo sapiens) (UniProt P18825); test: compounds altering alpha2C-coupled GIRK flux – cell-based, HEK293 alpha2C/GIRK1/2, thallium flux, primary screen (AID 624;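 active = fluorescence slope after compound addition differing from the mean of all screened samples at 99.7% confidence, in either direction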;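 also: slope of fluorescence ratio to pre-addition baseline per second over 15 to 24 s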); settings: thallium flux BTC fluorescence, at 10 µM, actives lie on both sides
# Sequence of Alpha-2C adrenergic receptor (Homo sapiens) (P18825 whole entry, looked up): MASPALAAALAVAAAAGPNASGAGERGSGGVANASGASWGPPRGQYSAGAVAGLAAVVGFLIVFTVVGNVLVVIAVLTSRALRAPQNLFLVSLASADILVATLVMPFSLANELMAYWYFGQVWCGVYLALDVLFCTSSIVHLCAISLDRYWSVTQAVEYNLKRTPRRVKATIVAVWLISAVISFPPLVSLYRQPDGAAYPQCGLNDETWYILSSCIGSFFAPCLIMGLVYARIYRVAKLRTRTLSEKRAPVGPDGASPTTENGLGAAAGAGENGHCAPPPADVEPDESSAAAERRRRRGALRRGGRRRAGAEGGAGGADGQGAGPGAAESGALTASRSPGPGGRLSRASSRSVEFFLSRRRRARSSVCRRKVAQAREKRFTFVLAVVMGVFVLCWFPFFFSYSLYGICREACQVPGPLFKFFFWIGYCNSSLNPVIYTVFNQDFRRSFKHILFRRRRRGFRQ
# [9] = inhibitors of larval lipid processing in zebrafish, primary screen, whole organism, PED6 fluorescence, gall bladder and intestine (AID 686;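 active = a full or partial loss of lipid-probe fluorescence in the fish gall bladder, intestine or both, judged by eye; inactive = no fluorescence loss, or compound toxic to the fish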;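 also: larvae 5 to 7 days old with five fish per well; signal comes from phospholipase A2 cleavage of quenched PED6 carried via bile; overnight exposure to compound and PED6 before scoring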); settings: Zebrafish larvae PED6 lipid processing, fluorescence scoring
# [10] = loss of swimming-algae plug formation – whole organism, Chlamydomonas reinhardtii, WT vs cilia-less mutant, absorbance, 96-well, primary screen (AID 463189); settings: Chlamydomonas reinhardtii gravitaxis, OD600 absorbance, 2 days; at 10 µM; stronger effect = higher value;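 also: 0% = wild type cc124 cells in DMSO and 100% = ciliumless bld1 mutant cells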
# [11] = blockers of RIG-like receptor reporter activation – cell-based, Sendai virus stimulus, luciferase, 10K MLSCN set, TLR/RLR signaling modifier project, primary screen (AID 602276;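 active = inhibition at or above 50% at 10 µM; inactive = inhibition below 50%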;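 also: firefly luciferase from ISG56 promoter only with Renilla not read in this screen; 0% = Sendai virus plus DMSO and 100% = medium plus DMSO without virus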); settings: HEK293 RL24 IRF3 luciferase reporter, at 10 µM, stronger effect = higher value
# [12] = TLR3 IRF3 reporter activation blockers – cell-based, poly I:C stimulus, luciferase, 10K MLSCN set, primary screen (AID 602277;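 active = inhibition of the reporter signal at or above 50%; inactive = inhibition below 50%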); settings: HEK293-TLR3 RL24 IRF3 luciferase reporter, at 10 µM, stronger effect = higher value
# [13] = target: Muscarinic acetylcholine receptor M4 (Homo sapiens) (UniProt P08173); test: M4-linked GIRK flux change, two-sided – cell-based, HEK293 M4/GIRK, thallium flux, BTC-AM, M4 allosteric agonist project, primary screen (AID 625;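 active = fluorescence slope after compound addition differing from the mean of all tested samples at 99.7% confidence, mostly higher but some lower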;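 also: thallium influx through GIRK channels coupled to M4 in HEK293 cells with BTC-AM dye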); settings: at 10 µM, actives lie on both sides
# Sequence of Muscarinic acetylcholine receptor M4 (Homo sapiens) (P08173 whole entry, looked up): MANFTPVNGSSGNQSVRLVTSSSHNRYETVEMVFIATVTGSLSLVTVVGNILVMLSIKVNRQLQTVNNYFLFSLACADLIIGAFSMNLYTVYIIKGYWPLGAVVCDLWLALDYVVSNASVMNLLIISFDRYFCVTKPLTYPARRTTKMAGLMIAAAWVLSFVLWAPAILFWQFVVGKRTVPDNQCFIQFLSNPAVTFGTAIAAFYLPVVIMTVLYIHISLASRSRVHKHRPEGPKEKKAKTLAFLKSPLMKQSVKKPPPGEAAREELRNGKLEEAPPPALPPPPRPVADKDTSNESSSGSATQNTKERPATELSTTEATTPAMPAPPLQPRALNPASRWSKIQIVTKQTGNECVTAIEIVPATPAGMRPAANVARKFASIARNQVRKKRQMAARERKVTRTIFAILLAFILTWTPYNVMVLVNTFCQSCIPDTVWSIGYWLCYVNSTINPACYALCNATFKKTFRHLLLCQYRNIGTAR
# [14] = measured here: cell density z-score
# [15] = measured here: nuclear c-Myc green intensity z-score
# [16] = measured here: nuclear pErk red intensity z-score, stronger effect = higher value
SMILES,cell count [1],inhibition [1],inhibition of aggregation [2],nuclei count [2] [%],inhibition [3],nuclei count [3] [%],"z-score [4, 14]","z-score [4, 15]","z-score [4, 16]",inhibition [5],fluorescence slope [6],NADPH fluorescence slope [7],slope [8],outcome [9],inhibition [10],inhibition [11],inhibition [12],fluorescence slope [13]
C#CCN(C)C(C)Cc1ccccc1 (stereo unspecified),624,-1.1% (inactive),13.6% (inactive),96.7,-90.1% (inactive),124,-0.521,1.36,0.296,8% (inactive),-0.447 (inactive),-7.1e-05 (inactive),0.00486 (inactive),inactive,10.4% (inactive),16.5% (inactive),40.6% (inactive),–
CC[N+]1(C)CCCC(OC(=O)C(O)(c2ccccc2)c2ccccc2)C1 (stereo unspecified),672,-11.6% (inactive),-2.7% (inactive),107,-116% (inactive),119,1.46,-0.0245,-0.802,5.42% (inactive),-0.46 (inactive),-4.6e-05 (inactive),0.0046 (inactive),inactive,-2.15% (inactive),-2.74% (inactive),37.1% (inactive),–
CN(C)[C@@H]1C(=O)C(C(N)=O)=C(O)[C@@]2(O)C(=O)C3=C(O)c4c(O)ccc(Cl)c4[C@@](C)(O)C3C[C@@H]12 (stereo partly specified),634,-1.6% (inactive),76.3% (active),102,-43.7% (inactive),123,-1.02,0.954,-0.997,21.2% (inactive),-0.468 (inactive),-6.5e-07 (inactive),0.00588 (inactive),inactive,51.9% (active),23% (inactive),44.9% (inactive),–
Nc1ccc(C2(c3ccc(N)cc3)CN3CCC2CC3)cc1,688,-0.7% (inactive),1.5% (inactive),104,-49.8% (inactive),138,-0.8,0.409,-0.625,1.12% (inactive),-0.502 (inactive),-3e-05 (inactive),0.00562 (inactive),inactive,8.44% (inactive),2.43% (inactive),13.5% (inactive),0.00533 (inactive)
CCOc1ccc(-n2c(O)c(C=NCCN3CCNCC3)c(=O)[nH]c2=O)cc1,537,3.2% (inactive),-17.4% (inactive),96.7,-38.9% (inactive),144,-0.956,-1.36,0.949,-4.7% (inactive),-0.351 (inactive),-8.4e-06 (inactive),0.00537 (inactive),inactive,8.26% (inactive),14.4% (inactive),22.5% (inactive),–
C[N+]1(C)CCN(c2ccccc2)CC1,637,-3.4% (inactive),-27% (inactive),102,-66.8% (inactive),118,1.65,-1.1,-0.542,19% (inactive),-0.439 (inactive),-4.1e-05 (inactive),0.00481 (inactive),inactive,7.37% (inactive) and 14.5% (inactive),0.511% (inactive),51.8% (active),–
O=c1[nH]c(=O)n(-c2cccc3ccccc23)c(O)c1C=NCCCn1ccnc1,430,2.6% (inactive),-2.6% (inactive),113,-19% (inactive),71.8,0.0574,-0.666,-0.681,-5.95% (inactive),-0.411 (inactive),-2.1e-05 (inactive),0.00458 (inactive),inactive,-5.53% (inactive),19% (inactive),17.8% (inactive),0.00656 (inactive)
[N-]=[N+]=CC(=O)OC[C@H](N)C(=O)O,594,-4% (inactive),-0.4% (inactive),104,-25.7% (inactive),133,-0.1,-0.513,-0.992,25.1% (inactive),-0.53 (inactive),2.4e-05 (inactive),0.00503 (inactive),inactive,-8.35% (inactive),16.7% (inactive),21.9% (inactive),–
c1ccc2c(c1)[nH]c1cnccc12,584,-5.4% (inactive),-8.3% (inactive),86.9,-52.4% (inactive),113,0.863,-0.369,0.512,-10.4% (inactive),-0.166 (active),2.2e-05 (inactive),0.00469 (inactive),inactive,6.75% (inactive),2.27% (inactive),16.3% (inactive),–
c1ccc2c3c([nH]c2c1)CNCC3,485,-1.2% (inactive),3.2% (inactive),92.7,-84.5% (inactive),114,0.136,-0.573,-0.521,23.4% (inactive),-0.459 (inactive),-6.4e-05 (inactive),0.00455 (inactive),–,24.5% (inactive),4.35% (inactive),51.6% (active),–
